From PubChem BioAssay (NCI) come the findings set out here.

Assay [1] can be described thus: NCI Yeast Anticancer Drug Screen. Data for the rad50 strain (AID 155).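 Further: 0% = growth of vehicle-only cultures of the same strain.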 To be noted: S. cerevisiae rad50 strain growth inhibition; at 50.0 µM; active compounds read high. In a few lines:
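Relative growth inhibition (compound vs vehicle) was measured in yeast with a defined repair-gene alteration.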

Assay [2] in a line: NCI Yeast Anticancer Drug Screen. Data for the mec2-1 strain (AID 157). The note with it: S. cerevisiae mec2-1 strain, at 50.0 µM, active compounds read high. In a few lines:
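Strain: mec2-1 (DNA repair/cell cycle alteration). Compound exposure, then growth measured; inhibition expressed relative to vehicle.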

Assay [3] can be described thus: NCI Yeast Anticancer Drug Screen. Data for the sgs1 mgt1 strain (AID 161).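 Further: 0% = growth of cultures given vehicle only.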 To be noted: S. cerevisiae sgs1 mgt1 strain, at 50.0 µM, active compounds read high. The gist of the method: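 Genetically altered yeast, compound exposure, growth inhibition relative to vehicle.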
Assay [4] is described as follows: NCI Yeast Anticancer Drug Screen. Data for the cln2 rad14 strain (AID 165).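 Further: 0% = growth equal to vehicle treated cultures.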 To be noted: S. cerevisiae cln2 rad14 strain, at 50.0 µM, active compounds read high. The gist of the method: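 Compounds are applied to the cln2 rad14 yeast strain, and growth is then compared with that of vehicle-treated cultures to give inhibition.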
The nature of assay [5]: NCI Yeast Anticancer Drug Screen. Data for the bub3 strain (AID 167). The note with it: S. cerevisiae bub3 mutant strain, at 50.0 µM, active compounds read high. In a few lines:
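Screening used yeast with an engineered genetic alteration affecting cell cycle control. Compound-exposed cultures were compared with vehicle cultures, and reduced growth was taken as inhibition.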

The nature of assay [6]: NCI Yeast Anticancer Drug Screen. Data for the mlh1 rad18 strain (AID 175). To be noted: S. cerevisiae mlh1 rad18 strain growth inhibition; at 50.0 µM; active compounds read high. The gist of the method: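 Read-out is yeast growth inhibition, calculated against vehicle-only controls. The compound was applied to a strain engineered with DNA damage repair alterations.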

Compounds without any hit were thinned out: in the full panel of roughly 79,000, 15% have a hit. Values without a mark were called inactive. Activity calls are given as the source filed them. No stated cut-off is given here; in the data, active means growth inhibition above about 70%; inactive means the rest.

For the molecule `OCC1OC(n2cc3ccccc3n2)C(O)C1O` (stereo unspecified), the growth inhibition was 3.55% in assay [1]; 4.85% in assay [2]; -5.55% in assay [3]; -3.8% in assay [4]; 5.65% in assay [5]; -8.45% in assay [6].
Consider `C[N+]1=C(/C=C/c2ccnc3c(O)cccc23)C(C)(C)c2ccccc21`, for which the growth inhibition in assay [1] was 10%; in assay [2], 11.2%; in assay [3] it was 2.45%; in assay [4], -60.4%; in assay [5], -6.4%; in assay [6] it was 8.65%.
`Cc1ccc(S(=O)(=O)N(CCCc2c(Cl)nc(N)nc2Cc2ccccc2)c2ccccc2)cc1`: the growth inhibition in assay [1] was -9.75%; in assay [2], -16.5%; in assay [3] it was -17.2%; in assay [4] it was -73.8%; in assay [5], -0.8%; in assay [6], -4.65%.
On to `Cc1ccc(S(=O)(=O)CN2C(=O)C(c3ccccc3)(c3ccccc3)C23OC(c2ccc(Cl)cc2)=CC3=O)cc1` (stereo unspecified), for which the growth inhibition is -2.35% in assay [1]; -7.7% in assay [2]; -5.7% in assay [3]; -20.1% in assay [4]; -35.7% in assay [5]; -21.9% in assay [6].
Take `CCCCNC(=O)/C(=C\c1ccccc1)NC(C)=O`: the growth inhibition in assay [1] was 50.1%; in assay [2] it was 12.1%; in assay [3], 0.85%; in assay [4] it was -8.45%; in assay [5], 10.9%; in assay [6], -14.2%.
On to `O=C(Nc1nc(C23CC4CC(CC(C4)C2)C3)cs1)c1cc2ccc(O)cc2oc1=O`, for which the growth inhibition in assay [1] is 0.7%; in assay [2] it was 15.8%; in assay [3] it was 3.55%; in assay [4], 21.9%; in assay [5], 0.2%; in assay [6], -16.6%.
As for `CC(=O)OCC1OC(n2cnc3c(Cl)nc(Cl)nc32)CC1OC(C)=O` (stereo unspecified), the growth inhibition was 37.3% in assay [1]; 20.9% in assay [2]; 24.4% in assay [3]; 30.4% in assay [4]; 5.2% in assay [5]; 34.9% in assay [6].
In the case of `O=C(Oc1ccc2ccccc2c1CN1CCOCC1)c1ccc([N+](=O)[O-])cc1`, the growth inhibition in assay [1] is 45.8%; in assay [2] it was 29.9%; in assay [3], 33.8%; in assay [4], 30.1%; in assay [5] it was 35.5%; in assay [6] it was 52%.
Consider `CCOCCCN`, for which the growth inhibition in assay [1] is 37.5%; in assay [2], 16.7%; in assay [3], 6.85%; in assay [4], 3.4%; in assay [5], 16.9%; in assay [6] it was 5.25%.
Take `CCOC(=O)c1c(NCCO)c(-c2ccccc2)c(=O)n2c1[nH]c1ccccc12`: the growth inhibition in assay [1] is 2.1%; in assay [2], 6.6%; in assay [3], 4.8%; in assay [4], -1%; in assay [5], -0.9%; in assay [6], 14.9%.
Take `CS(=O)(=O)OCC(Cc1ccccc1)N1C(=O)c2ccccc2C1=O` (stereo unspecified): the growth inhibition was 1.3% in assay [1]; 4.05% in assay [2]; 17.9% in assay [3]; 12.2% in assay [4]; 26.9% in assay [5]; 34.1% in assay [6].
Regarding `CCCCCCCCn1nnnc1N`, the growth inhibition in assay [1] was -1.1%; in assay [2], 21%; in assay [3] it was 1.45%; in assay [4], 0.5%; in assay [5], 20.7%; in assay [6], 8.1%.
Take `NCC(=O)N1CCCCC1`: the growth inhibition is 7.05% in assay [1]; 9.75% in assay [2]; 4.95% in assay [3]; -8.15% in assay [4]; -2.1% in assay [5]; 7.7% in assay [6].
As for `COc1cc(-c2cc(OC)c(N=N/C(=N/Nc3ccc([N+](=O)[O-])cc3)c3ccc([N+](=O)[O-])cc3)cc2Cl)c(Cl)cc1N=N/C(=N\Nc1ccc([N+](=O)[O-])cc1)c1ccc([N+](=O)[O-])cc1`, the growth inhibition in assay [1] is 7.9%; in assay [2] it was 9.65%; in assay [3], -5.95%; in assay [4], -21.2%; in assay [5], -14.2%; in assay [6] it was -13.8%.
As for `CC1(C)CC(=O)OC/C=C\CC(Cc2ccccc2)C(=O)C1` (stereo unspecified), the growth inhibition is 4.6% in assay [1]; 15.2% in assay [2]; -12.3% in assay [3]; 6.8% in assay [4]; 12.2% in assay [5]; 1.9% in assay [6].
As for `CC(C)CCCC(C)C1CCC2C3CC=C4CC(OCCC(C)C)CCC4(C)C3CCC12C` (stereo unspecified), the growth inhibition in assay [1] is 55.5%; in assay [2] it was 66.7%; in assay [3], 29.4%; in assay [4], 84.3% (active); in assay [5], 98.1% (active); in assay [6], 90.4% (active).
As for `O=C(O)CCCCC(=O)c1cc(O)ccc1O`, the growth inhibition in assay [1] was 15.3%; in assay [2], 10.1%; in assay [3], 2.55%; in assay [4] it was -53.3%; in assay [5] it was -15.3%; in assay [6], -3.45%.
`CN(Cc1ccccc1)C(OCc1ccccc1)c1ccccc1` (stereo unspecified): the growth inhibition in assay [1] is 3.15%; in assay [2], -13%; in assay [3], 10.1%; in assay [4], -8.3%; in assay [5] it was 20.4%; in assay [6], 5.4%.
For `CCOC(=O)CNC(N)=O`, the growth inhibition in assay [1] was 33.6%; in assay [2], 15.3%; in assay [3], -19.5%; in assay [4], 19.4%; in assay [5], 23.8%; in assay [6] it was 5.2%.
Consider `FC(F)(F)c1cccc2[nH]cnc12`, for which the growth inhibition was -24.6% in assay [1]; -2.85% in assay [2]; 6.25% in assay [3]; -12.4% in assay [4]; -4.65% in assay [5]; 2.3% in assay [6].
Turning to `COC1OC(C)CC(O)C1O` (stereo unspecified), the growth inhibition was 5.3% in assay [1]; -7.05% in assay [2]; 14.7% in assay [3]; -57.6% in assay [4]; 2.7% in assay [5]; -37.8% in assay [6].
